We go through 13 molecules from PubChem BioAssay (NCI).

The structures appear in SMILES notation. The panel holds about 83,000 compounds, 20% with a hit somewhere; the sample as a whole holds those more often.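 Step 1: grow cells in 96-well plates. Step 2: add test compound at a single concentration. Step 3: incubate 48 h. Step 4: record percent growth.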 A number with no mark means an inactive call. Calls of active or inactive are those of the source. The calls were made as follows: active = growth percent below 10; inactive = the rest.

Among the test systems are DU-145 prostate; K-562 leukemia; MALME-3M melanoma; MDA-MB-231 breast; RXF 393 renal; SF-268 CNS; SF-295 CNS; SF-539 CNS; UACC-257 melanoma; M14 melanoma.
Common to all, as to experiment: NCI-60 one-dose screen, 48 h (100 = growth as untreated, 0 = no growth, -100 = all killed)
Common to all, as to conditions: 10 µM unless noted

As to `O=C(CC1(O)C(=O)Nc2ccccc21)c1ccc(C(=O)NCC2CCC3(CC2)OOC2(CCCCC2)OO3)cc1` (stereo not given), the growth with DU-145 prostate was 76.3%; with K-562 leukemia, 39.6%; in the assay with MALME-3M melanoma, 56.1%; in the assay with MDA-MB-231 breast it was 67%; in the assay with RXF 393 renal, 98.1%; with SF-268 CNS it was 82%. Besides, the growth in the assay on SF-295 CNS is 76.2%; in the assay on SF-539 CNS it was 81%; with UACC-257 melanoma it was 67.1%; in the assay with M14 melanoma, 85.7%.

As to `CC[C@H](C)[C@H](NC(=O)C12CC(NC(C)=O)(C1)C2)C(=O)N(C)[C@H](C[C@@H](OC(C)=O)c1nc(C(=O)N[C@@H](Cc2ccccc2)C[C@H](C)C(=O)OC)cs1)C(C)C`, the growth with DU-145 prostate is 0.412% (active); with K-562 leukemia, 11.5%; with MALME-3M melanoma, 51.8%; in the assay with MDA-MB-231 breast, 28.5%; with RXF 393 renal, 43.9%; in the assay on SF-268 CNS, 27.2%. Besides, the growth in the assay on SF-295 CNS was 18.7%; with SF-539 CNS it was 1.61% (active); in the assay on UACC-257 melanoma, 49.6%; in the assay on M14 melanoma, 2.48% (active).

Turning to `CCN(CCO)C(Cc1ccccc1)c1ccccc1` (stereo not given), the growth was 105% in the assay with DU-145 prostate; 107% in the assay with K-562 leukemia; 96.5% with MALME-3M melanoma; 101% in the assay on MDA-MB-231 breast; 106% in the assay with RXF 393 renal; 101% in the assay with SF-268 CNS. For the same molecule, the growth in the assay with SF-295 CNS is 95.5%; in the assay with SF-539 CNS, 106%; in the assay on UACC-257 melanoma it was 114%; in the assay with M14 melanoma, 89%.

Take `CC(C)(C)C(=O)OCOP(=O)(NCc1ccccc1)C1CCCN(O)C1=O` (stereo not given): the growth in the assay on DU-145 prostate was 55%; in the assay with K-562 leukemia, 32.3%; with MALME-3M melanoma, 19.9%; in the assay with MDA-MB-231 breast, 22.6%; in the assay with RXF 393 renal, 8.85% (active); with SF-268 CNS, 10.5%. For the same molecule, the growth was 60.3% in the assay with SF-295 CNS, 45.2% with SF-539 CNS, 57.3% in the assay on UACC-257 melanoma and 38.4% in the assay with M14 melanoma.

Take `CN(CCCCN(C)CCOS(C)(=O)=O)CCOS(C)(=O)=O`: the growth is 96.7% with DU-145 prostate; 93.3% in the assay with K-562 leukemia; 86.9% with MALME-3M melanoma; 79.7% in the assay on MDA-MB-231 breast; 90.1% in the assay on RXF 393 renal; 66.4% in the assay on SF-268 CNS. Besides, the growth was 109% in the assay with SF-295 CNS, 47.2% in the assay with SF-539 CNS, 82.3% with UACC-257 melanoma and 76.4% in the assay with M14 melanoma.

As to `COc1cccc(/C=C/[N+](=O)[O-])c1`, the growth is -2.85% (active) in the assay with DU-145 prostate; 7.02% (active) in the assay with K-562 leukemia; 89.8% with MALME-3M melanoma; 87.6% in the assay on MDA-MB-231 breast; -60.7% (active) in the assay with RXF 393 renal; 78.2% in the assay with SF-268 CNS. Besides, the growth in the assay on SF-295 CNS was 84.3%; with SF-539 CNS, 50.8%; with UACC-257 melanoma it was 83.1%; in the assay on M14 melanoma it was 12.3%.

Regarding `COC(=O)[C@@H](C)C[C@H](Cc1ccccc1)NC(=O)c1csc([C@@H](C[C@H](C(C)C)N(C)C(=O)C2(NC(=O)[C@H]3CCCCN3C)CCC2)OC(C)=O)n1`, the growth in the assay on DU-145 prostate was 2.83% (active); in the assay with K-562 leukemia, 2.16% (active); in the assay with MALME-3M melanoma, 67.1%; with MDA-MB-231 breast, -13.6% (active); with RXF 393 renal, 82.9%; with SF-268 CNS, 17.6%. For the same molecule, the growth in the assay on SF-295 CNS is 6.3% (active); in the assay with SF-539 CNS it was -10.9% (active); in the assay on UACC-257 melanoma, 60.2%; with M14 melanoma, 5.56% (active).

For the molecule `NC(CCl)CCl`, the growth in the assay with DU-145 prostate is 105%; in the assay with K-562 leukemia it was 116%; in the assay with MALME-3M melanoma it was 92.6%; in the assay with MDA-MB-231 breast, 102%; in the assay on RXF 393 renal, 107%; in the assay with SF-268 CNS, 103%. In addition, the growth in the assay on SF-295 CNS was 93.9%; in the assay on SF-539 CNS it was 95.1%; with UACC-257 melanoma, 102%; in the assay on M14 melanoma, 94.6%.

For the molecule `COc1ccc(/C=C\c2cc(OC)c(OC)c(OC)c2)c(NS(=O)(=O)c2ccc(Cl)cc2)c1O`, the growth in the assay with DU-145 prostate is -13.3% (active); in the assay on K-562 leukemia, 9.26% (active); in the assay on MALME-3M melanoma, 58%; in the assay on MDA-MB-231 breast, 8.54% (active); with RXF 393 renal, 37.2%; in the assay with SF-268 CNS, 16.2%. For the same molecule, the growth with SF-295 CNS is 0.936% (active); in the assay with SF-539 CNS, 2.9% (active); in the assay on UACC-257 melanoma, 39.1%; with M14 melanoma, 12.8%.

Regarding `O=C(CC1(O)C(=O)N(Cc2ccccc2)c2ccc(Cl)cc21)c1ccc(C(=O)NCC2CCC3(CC2)OOC2(CCCCC2)OO3)cc1` (stereo not given), the growth was -97.6% (active) in the assay with DU-145 prostate; -49% (active) in the assay on K-562 leukemia; -70.3% (active) with MALME-3M melanoma; -74.9% (active) in the assay with MDA-MB-231 breast; -80.5% (active) in the assay on RXF 393 renal; -49.6% (active) with SF-268 CNS. The growth with SF-295 CNS is -8.3% (active); in the assay with SF-539 CNS, -81.1% (active); in the assay with UACC-257 melanoma, 26.4%; with M14 melanoma, 25.5%.

Take `Cc1c(O)c(CN(CCCl)CCCl)cc(CN(CCCl)CCCl)c1O`: the growth is 107% in the assay on DU-145 prostate; 103% with K-562 leukemia; 93.1% in the assay on MALME-3M melanoma; 93.5% in the assay with MDA-MB-231 breast; 97.6% with RXF 393 renal; 88.4% in the assay with SF-268 CNS. Moreover, the growth in the assay on SF-295 CNS is 93.9%; with SF-539 CNS, 82.5%; in the assay with UACC-257 melanoma it was 92.8%; in the assay on M14 melanoma, 92.4%.

As to `CC[C@H](C)[C@H](NC(=O)[C@H]1CCCCN1C)C(=O)N(C)[C@H](CC(=O)c1nc(C(=O)N[C@@H](Cc2ccccc2)C[C@H](C)C(=O)O)cs1)C(C)C`, the growth in the assay with DU-145 prostate was 106%; in the assay with K-562 leukemia, 32.2%; with MALME-3M melanoma it was 67.1%; in the assay on MDA-MB-231 breast, 88%; in the assay with RXF 393 renal, 87.1%; with SF-268 CNS, 84.2%. Further, the growth in the assay with SF-295 CNS is 87.4%; with SF-539 CNS, 75.8%; with UACC-257 melanoma it was 74%; in the assay with M14 melanoma, 57.9%.

On to `CC[C@H](C)[C@H](NC(=O)c1nccn1C)C(=O)N(C)[C@H](C[C@@H](OC(C)=O)c1nc(C(=O)N[C@@H](Cc2ccccc2)C[C@H](C)C(=O)OC)cs1)C(C)C`, for which the growth is 4.69% (active) in the assay on DU-145 prostate; 6.34% (active) with K-562 leukemia; 71.6% in the assay on MALME-3M melanoma; -5.75% (active) in the assay with MDA-MB-231 breast; -0.416% (active) in the assay with RXF 393 renal; 25.6% with SF-268 CNS. For the same molecule, the growth in the assay on SF-295 CNS is 4.7% (active); with SF-539 CNS it was -31.7% (active); in the assay with UACC-257 melanoma, 54.2%; in the assay on M14 melanoma, 3.12% (active).
